# From PubChem
# PLK1 kinase inh: human PLK1 kinase inhibitors, primary screen, biochemical, TR-FRET; recombinant PLK1 kinase, TR-FRET peptide phosphorylation; inhibition, % at 10 µM; 97,000 tested, 0.53% active; AID 619, 2007; Serine/threonine-protein kinase PLK1 (Homo sapiens), P53350;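 active = inhibition of 50% or more in the single-concentration screen; inactive = inhibition below 50%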;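 also: 0% = DMSO max control and 100% = H-89 dihydrochloride min control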
# Plk1 PBD FP: Plk1 polo box domain binding inhibitors, primary screen, biochemical, fluorescence polarization | Serine/threonine-protein kinase PLK1 (Homo sapiens), P53350 | Plk1 PBD phosphopeptide binding | inhibition, %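 (tested at about 20 µM)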 | 97,000 tested, 0.13% active | AID 693, 2007; in the data active = inhibition above about 34%, passing the limit was not always enough
# PTK2B oligo ant: antagonists of Pyk2 self-association, primary screen, Q293 cells, FERM NanoBiT luminescence, HTS; Protein-tyrosine kinase 2-beta (Homo sapiens), Q14289; active compounds read low; z-score (the deposit names both 25 µM and 10 µM); 99,000 tested, 0.83% active;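 active = Z-score of -3 or lower, scaled per plate to the spread of control and sample wells; inactive = z-score above -3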;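 also: negative z-score means lost luminescence so less FERM oligomerization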
# hDAT+cocaine: changed hDAT dopamine uptake under cocaine IC80, either direction, primary screen, cocaine antagonist project, cell-based, LLC-PK1 hDAT, [14C]-dopamine uptake, MLSMR; 110,000 tested, 1.3% active; AID 449768, 2010; LLC-PK1 hDAT cells, [14C]-dopamine uptake with cocaine IC80; actives deviate in either direction; Sodium-dependent dopamine transporter (Homo sapiens), Q01959; B-score at 10 µM;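 active = Z score or B-score, a plate-position-corrected score, falls beyond the plate's 99.7% confidence bounds, in either direction; inactive = both scores lie inside the 99.7% bounds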;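 also: scored against the spread of the other compound wells on the same plate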
# Target sequence (Q01959 whole entry, looked up): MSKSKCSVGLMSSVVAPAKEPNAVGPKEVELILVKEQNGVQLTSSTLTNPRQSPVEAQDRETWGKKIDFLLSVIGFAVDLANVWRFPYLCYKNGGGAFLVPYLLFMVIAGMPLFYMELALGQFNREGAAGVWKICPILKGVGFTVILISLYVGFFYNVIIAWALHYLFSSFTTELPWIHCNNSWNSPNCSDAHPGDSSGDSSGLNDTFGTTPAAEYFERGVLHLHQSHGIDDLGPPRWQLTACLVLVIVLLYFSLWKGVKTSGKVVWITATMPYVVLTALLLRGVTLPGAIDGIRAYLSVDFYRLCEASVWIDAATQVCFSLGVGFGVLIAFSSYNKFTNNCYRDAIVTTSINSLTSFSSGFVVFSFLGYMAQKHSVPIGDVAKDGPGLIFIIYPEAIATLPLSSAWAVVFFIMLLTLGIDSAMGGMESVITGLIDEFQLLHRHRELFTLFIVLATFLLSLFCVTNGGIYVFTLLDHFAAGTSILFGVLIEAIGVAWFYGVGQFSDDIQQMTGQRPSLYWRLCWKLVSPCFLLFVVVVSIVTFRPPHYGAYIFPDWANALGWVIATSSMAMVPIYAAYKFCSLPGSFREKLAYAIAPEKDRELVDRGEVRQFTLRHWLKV
# Cav32 inh: Cav3.2 calcium influx blockers – cell-based, Fluo-4 calcium fluorescence, FDSS, MLSMR library, primary screen; Voltage-dependent T-type calcium channel subunit alpha-1H (Homo sapiens), O95180; Cav3.2-expressing cells; active compounds read low; B-score at 10 µM; 100,000 tested, 4% active; AID 449739, 2010;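 active = single-dose well whose peak fluorescence ratio is a statistical outlier from its plate by either plate-standardised score or position-corrected B-score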
# sdo1 growth: growth rescue of sdo1-depleted yeast, primary screen, S. cerevisiae, bone marrow failure model. z-score at 10 µM. 140,000 tested, 0.21% active. S. cerevisiae sdo1-depleted JHY4D growth rescue, OD600 30 h; active compounds read high; pdr5 snq2 efflux-pump mutant strain. AID 817, 2007;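 active = z-score above 3 at both the 24 hr and the 30 hr optical density reads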;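 also: z-score against mean and SD of all compound wells on the same plate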
# * = called active by the depositor; nt = no result given. Sampled rows, rich in hits. Any-hit rate of the full collection: about 4.7%.
SMILES,PLK1 kinase inh,Plk1 PBD FP,PTK2B oligo ant,hDAT+cocaine,Cav32 inh,sdo1 growth
Cc1cc(C(=O)CN2C(=O)NC(c3ccccc3)(c3ccccc3)C2=O)c(C)n1Cc1ccccc1,-6,-2,0.1,0.84,-5*,-0.11
COc1ccc(NC(=O)c2cc3c(-c4ccc(OC)c(OC)c4)nn(C)c3s2)cc1OC,0,6,-3*,1.1,-0.23,-1.1
COc1ccc2cc(CN(Cc3cccs3)Cc3nnnn3Cc3ccccc3)c(=O)[nH]c2c1,-7,-11,-1.3,1.6,-1.8,-0.81
CCCCNC(=O)C1CCCN1C(=O)NC1CCCCC1 (stereo not given),-6,3,2,-7.9*,0.88,0.6
O=C(NC1CCCC1)C(c1ccccc1)N(C(=O)c1ccno1)c1ccccc1 (stereo not given),-4,2,-1.9,-0.46,0.58,-0.63
COc1cc(C2CC(=O)c3c([nH]c(C(=O)OCCOC(C)C)c3C)C2)cc(OC)c1OC (stereo not given),-7,6,nt,0.05,-4.7*,0.46
O=C(CSc1ccc2ccccc2c1)Nc1ccc(S(=O)(=O)Nc2nccs2)cc1,nt,nt,nt,nt,nt,1.4
Cc1nc2cc(N3CCCCC3)c(NC(=O)c3ccncc3)cc2c(=O)n1Cc1ccc(Cl)cc1,-6,17,nt,nt,nt,0.01
O=[N+]([O-])c1ccc(-c2nc(-c3cccs3)c(-c3cccs3)[nH]2)cc1,-29,2,-4.2*,-0.42,-3.5,-1.6
Nc1ccc(N2CCN(C(=O)c3cccs3)CC2)cc1,4,5,-0.87,0.27,-0.0092,0.74
CCOc1ccc(N2C(=O)CC(N3CCN(C(=O)CN4CCCC4)CC3)C2=O)cc1 (stereo not given),-7,-5,0.24,-0.078,-0.62,0.13
O=C(c1ccccc1)N(C1=NCCCCS1)c1ccccc1,nt,nt,nt,nt,nt,-0.02
COc1cc2c(cc1NC(=O)c1ccccc1F)CCCC2,nt,nt,nt,nt,nt,-0.77
COC(=O)CSC1=C(C#N)C(c2ccc3c(c2)OCO3)C2=C(CCCC2=O)N1 (stereo not given),7,-12,-1,-0.12,2.7,0.81
COc1cc2c(C(=O)N3CCN(c4cccc(Cl)c4)CC3)cn(CC(C)C)c(=O)c2cc1OC,-3,-20,-1.6,1.1,nt,-0.99
CCc1nc2sc3ccccc3c(=O)c2c(=O)n1Cc1ccco1,nt,nt,-0.33,-7.3*,-0.094,-0.21
CC(C)C(=O)NCCc1nc2ccccc2n1C,-13,-8,-1.4,-1.1,-0.71,0.38
O=C(Nc1cccc(Cl)c1)N1CCN(C/C=C/c2ccccc2)CC1,nt,nt,-0.1,2.2,-6*,-1.3
O=C(O)c1ccc(NC(=S)NC(NC(=O)c2ccco2)C(Cl)(Cl)Cl)cc1 (stereo not given),-5,16,1.3,-2.1,-4*,0.72
Cc1sc2ncnc(NCC3CCCO3)c2c1C (stereo not given),10,-15,3.6,-0.33,-7.6*,0.55
Cn1nc(OC(=O)Nc2ccc(Cl)cc2)cc1C(F)(F)F,-6,-15,nt,-2.9*,-0.1,0.07
Cc1ccc(CNC(=O)C(=O)NCC2OCCN2S(=O)(=O)c2cccs2)cc1 (stereo not given),nt,nt,nt,-0.57,-4.7*,0.24
O=C1CSC(c2ccccc2)N1c1nnc(C23CC4CC(CC(C4)C2)C3)s1 (stereo not given),-6,-5,nt,-1.3,-0.46,0.63
O=[N+]([O-])c1ccc(N=Nc2ccc(O)cc2O)cc1,-7,-9,-1.3,-1.6,-8.8*,0.04
Cc1cccc(N2CCN(C(=O)C(Cc3ccccc3)n3cccc3)CC2)c1C (stereo not given),-10,22,nt,-0.12,-4.7*,-1.5
SMILES,PLK1 kinase inh,Plk1 PBD FP,PTK2B oligo ant,hDAT+cocaine,Cav32 inh,sdo1 growth
O=C(Cn1c(=O)n(Cc2ccco2)c(=O)c2c3c(sc21)CCCCC3)Nc1ccccc1,-20,-15,0.79,0.026,-4.5*,0.09
CSc1ccc(CNc2cccc3ccccc23)cc1,-13,5,-4.3*,0.14,-1.4,-1
Cc1ccc2cc(C#N)c(NCCNC(=O)C3CC3)nc2c1C,-13,-8,-0.15,nt,nt,-1.1
Cc1ccc(Cl)cc1NC(=O)C(Cc1ccccc1)N1C(=O)C2C3CCC(C3)C2C1=O (stereo not given),nt,nt,nt,nt,nt,-1.7
CCO[C@H]1OC(C(=O)NCc2nc3ccccc3[nH]2)=C[C@@H](c2ccccc2)[C@@H]1CCCO,nt,nt,nt,-0.46,-0.22,nt
O=C(COc1ccc(S(=O)(=O)N2CCOCC2)cc1)Nc1ccc2c(c1)OCCO2,-2,27,0.95,-0.076,0.65,0.26
COc1ccc(/C=N/OCC(=O)N2CC3(C)CC2CC(C)(C)C3)cc1OC (stereo not given),-8,-24,0.01,2.8*,0.022,-0.7
N#Cc1nc(COc2ccccc2)oc1N1CCC(Cc2ccccc2)CC1,0,-11,0.8,-1.1,-5.6*,-1.1
Cc1ccc(N2CCN(C(=O)CCc3nc4ccccc4[nH]3)CC2)c(C)c1,-3,-14,nt,1.4,-4.8*,0.15
CCC(=O)N(CCC(c1ccccc1)c1ccco1)Cc1cccs1 (stereo not given),-15,-13,-0.85,-0.24,-9.4*,-0.75
CCC(C)NS(=O)(=O)c1ccc(S(=O)(=O)N2CCCC3(CCCCC3)C2)cc1 (stereo not given),-8,6,-0.66,1.2,-6.3*,-0.71
CCOc1ccc(OCCSc2nc3ccccc3[nH]2)cc1,-8,-21,-0.48,0.16,-0.81,-1.2
CCOc1cc(CNCCO)cc(Br)c1OCc1ccccc1Cl,1,-7,1.1,1.3,-0.22,-1.1
Cc1ccc(C2C(C#N)=C(N)Oc3cc4c(cc32)OCO4)cc1 (stereo not given),-8,8,-0.52,-0.38,-4.4*,-2.9
CC/S(C)=N/S(=O)(=O)c1ccc(C)cc1 (stereo not given),nt,nt,nt,nt,nt,2.5
Cc1ccc(-c2ccc(/C=C(\C#N)C(=O)Nc3cc(C)nn3-c3ccccc3)o2)cc1,-9,41,nt,0.04,-6.6*,-1.1
Cc1cccc(NC(=O)c2nc[nH]c2C(=O)N[C@@H](Cc2ccccc2)C(=O)OC(C)(C)C)c1,nt,nt,nt,0.81,0.094,nt
Cc1nnc(SCCC(=O)Nc2nc(-c3ccccc3)ns2)s1,-3,-10,-0.15,-0.93,-5*,-1.6
Cc1ccc(NC(=O)CC(O)(C(F)(F)F)C(F)(F)F)c(Br)c1,-5,-18,-0.97,-3*,-0.89,-0.29
Cc1ccc(-c2nc3sc4c(N)ncnc4c3c3c2CCCC3)cc1,-3,-4,1.3,-4.9*,-0.91,-0.81
N#Cc1c(NC(=O)COC(=O)C2CC3C=CC2C3)oc(-c2ccccc2)c1-c1ccccc1 (stereo not given),-2,-9,-1.5,-1.8,-6*,-0.37
O=C(N1CCN(c2ccccc2F)CC1)C1(c2cccs2)CCOCC1,nt,nt,nt,nt,nt,-0.15
CC1CCN(C(c2ccccc2)c2nnnn2C(C)(C)C)CC1 (stereo not given),nt,nt,-0.17,-0.42,-0.05,0.43
Cc1[nH]n(-c2ncc(-c3ccccc3)s2)c(=O)c1C(c1ccc(Cl)cc1)C(C#N)C#N (stereo not given),nt,nt,nt,nt,nt,-0.89
